Results reported in PMC4336329 (PLoS ONE, 2015).
Among all 310,000 compounds or so, about 2,200 (0.71%) showed an effect of 50% or more. Effects have a minus sign here. Many of the other results were omitted from the sample, so strong results are more common in it than they were.

The compounds below were run against human ether-à-go-go-related gene (hERG) potassium channel (human, UniProt Q12809) (assay: primary screen, population patch clamp on CHO cells stably expressing hERG; higher = less effect of the substance).
Sequence of human ether-à-go-go-related gene (hERG) potassium channel (Q12809 whole entry, looked up): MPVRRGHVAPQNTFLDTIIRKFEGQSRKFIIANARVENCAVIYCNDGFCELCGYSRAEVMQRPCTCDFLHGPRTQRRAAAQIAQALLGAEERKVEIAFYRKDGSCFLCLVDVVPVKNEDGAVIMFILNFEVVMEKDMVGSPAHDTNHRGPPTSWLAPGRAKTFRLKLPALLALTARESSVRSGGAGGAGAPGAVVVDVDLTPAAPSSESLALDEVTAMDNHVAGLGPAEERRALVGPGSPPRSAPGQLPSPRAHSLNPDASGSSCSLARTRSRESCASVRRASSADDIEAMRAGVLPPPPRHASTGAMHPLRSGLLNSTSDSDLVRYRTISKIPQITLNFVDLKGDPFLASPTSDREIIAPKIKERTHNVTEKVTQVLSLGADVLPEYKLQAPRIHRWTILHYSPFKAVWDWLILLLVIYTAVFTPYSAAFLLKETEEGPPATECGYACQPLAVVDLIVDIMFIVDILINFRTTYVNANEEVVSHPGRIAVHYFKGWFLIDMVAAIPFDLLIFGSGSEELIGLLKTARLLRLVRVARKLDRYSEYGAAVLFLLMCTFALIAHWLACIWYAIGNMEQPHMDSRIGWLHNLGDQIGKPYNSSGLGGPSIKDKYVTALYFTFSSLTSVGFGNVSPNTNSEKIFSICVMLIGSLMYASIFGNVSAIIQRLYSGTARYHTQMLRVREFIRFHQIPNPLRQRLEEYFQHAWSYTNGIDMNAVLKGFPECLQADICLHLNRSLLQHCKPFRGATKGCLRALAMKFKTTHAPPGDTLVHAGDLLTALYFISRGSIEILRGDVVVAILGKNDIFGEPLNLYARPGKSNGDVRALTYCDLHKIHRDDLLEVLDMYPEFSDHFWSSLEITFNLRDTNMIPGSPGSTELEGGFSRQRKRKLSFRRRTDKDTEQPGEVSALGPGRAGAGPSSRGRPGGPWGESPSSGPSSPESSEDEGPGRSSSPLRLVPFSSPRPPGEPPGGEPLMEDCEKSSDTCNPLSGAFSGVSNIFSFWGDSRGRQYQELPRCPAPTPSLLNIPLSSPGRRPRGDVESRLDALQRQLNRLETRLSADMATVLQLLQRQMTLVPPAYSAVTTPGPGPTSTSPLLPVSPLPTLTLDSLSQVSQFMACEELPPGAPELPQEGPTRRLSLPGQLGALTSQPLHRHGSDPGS

SMILES | hERG current change (%, negative = inhibition) at 1uM
O=c1c2cc(NC(=S)NCCN3CCCCCC3)ccc2nc2n1CCCCC2 | 7.57%
O=C(CNC(=O)C12CC3CC(CC(C3)C1)C2)NC1=NCCS1 | 12.3%
Cc1cccc(CN2CCN(Cc3cccc(-n4cccn4)c3)CC2CCO)n1 (centres unmarked) | -13.6%
COc1cccc2sc(NN)nc12 | 0.731%
O=C(Nc1ccc2oc(-c3ccccc3F)nc2c1)c1ccc2c(c1)OCCO2 | 3.14%
COc1ccc(N2CCC(CNC(=S)Nc3cccc(OC)c3)C2)cc1 (centres unmarked) | 8.46%
O=C(NCc1ccc(F)cc1)C1CCN(C(=O)NCc2ccccc2)CC1 | 19.1%
Cc1cccn2c(=O)c(C=Nc3ccccc3)c(NCCO)nc12 | 6%
COC(=O)[C@@H]1C[C@]2(OC(=O)c3ccccc3)C=CC(=O)C[C@@H]2N1C(=O)OCc1ccccc1 | 11.9%
CC(=O)Nc1ccc(CN2CCCC(C(=O)c3cccc(C(F)(F)F)c3)C2)cc1 (centres unmarked) | 7.86%
CCOc1ccc(S(=O)(=O)N2CCC(C(=O)N3CCN(c4ccccc4F)CC3)CC2)cc1C | -1.32%
COc1ccc(CCN(C)Cc2ccc(OC)c(OCc3ccccc3)c2)cc1OC | -77%
CN(C)C(=O)c1cc(C(=O)c2ccc(F)cc2C(F)(F)F)c[nH]1 | 14.3%
CCCCCCCN1CCC(=O)N([C@H](CO)c2ccccc2)CC1 | -25.8%
CCc1ccc2oc(-c3ccc(OC)cc3)cc(=[NH+]c3c(C)n(C)n(-c4ccccc4)c3=O)c2c1.F[B-](F)(F)F | -33.7%
Cc1cc(CSc2ccccc2C(=O)O)on1 | 11.6%
CCN(CC)CCCn1c(SCC(=O)Nc2cccc(F)c2)nnc1-c1ccoc1C | -63%
Cc1ccc2c(c1)c(C)c(C)n2CC(O)Cn1nnc2ccccc21 (centres unmarked) | 12.4%
CC(NCC(=O)Nc1ccccc1C(=O)NC1CC1)c1ccc(S(C)(=O)=O)cc1 (centres unmarked) | 10.9%
Cc1occc1-c1nnc(SCC(=O)NCc2cccs2)n1-c1ccc(F)cc1 | -14%
Cc1ccc(-c2nc(CS(=O)CC(=O)NCCN3CCCCCC3)c(C)o2)cc1 (centres unmarked) | 15.5%
O=C(NNC(=O)c1ccccc1[N+](=O)[O-])c1csc(N2CCOCC2)n1 | 0.109%

SMILES | hERG current change (%, negative = inhibition) at 1uM
O=C(C1CC(=O)N(c2ccccc2)C1)N1CCN(c2ccc(F)cc2)CC1 (centres unmarked) | -8.63%
O=C(O)c1cc(-c2ccc(N3CCOCC3)cc2)nn1-c1ccc(F)cc1F | 12.7%
O=c1c(C=NCCCO)c(-c2ccccc2)[nH]n1-c1nc2ccccc2s1 | -2.36%
O=C1C2C3C=CC(C3)C2C(=O)N1CCN1CCN(S(=O)(=O)/C=C/c2ccccc2)CC1 (centres unmarked) | 11%
C/C(=N\NC(=O)C(O)(c1ccccc1)c1ccccc1)c1ccc(NC(=O)CCCC(=O)O)cc1 | 11.3%
Cc1ccc(NC(=O)CSc2sc3c(O)cc(=O)[nH]c3c2C#N)cc1C | 0.874%
Nc1ccc(Sc2ccccc2Cl)nc1 | 0.8%
COc1ccc(OCC(O)CN2CCN(Cc3ccc4c(c3)OCO4)CC2)cc1.Cl (centres unmarked) | -9.87%
CC(=O)c1cccc(Nc2cc(C)nc3ccc(C)cc23)c1.Cl | -13.7%
Br.CCOC(=O)c1c(CSC(=N)N)n(-c2ccc(C)cc2)c2cc(Br)c(OC(C)=O)cc12 | -36.7%
COc1ccc(NC(=O)CN2CCN(CC(=O)Nc3ccccc3Cl)CC2)c(OC)c1 | -48%
CC(C)OC(=O)c1ccc(NC(=O)c2ccco2)cc1 | 6.19%
COC(=O)C1=C(c2cc3ccccc3o2)C[C@@H]2CC[C@H]1N2C(=O)NC1CCCCC1 | -7.33%
COc1cccc(N2CCN(C(=O)Cn3c(=O)oc4ccccc43)CC2)c1 | 4.28%
COc1cccc(CN(C)CC2CCCN(CCc3ccc(Cl)cc3)C2)c1OC (centres unmarked) | -3.32%
CCNC(=O)c1ccc(CSc2nc3ccccc3s2)cc1 | 11.4%
CCCc1cc(=O)oc2c(C)c(OCC(=O)NCCCn3ccnc3)ccc12 | -70%
Cc1c(CN(C)C(=O)c2nn(C)cc2[N+](=O)[O-])cnn1C | 10.8%
O=C(NC1CCCCCC1)c1ccc(CS(=O)Cc2cccc(Cl)c2)o1 (centres unmarked) | 5.33%
CC(COc1ccccc1)N1CCC(CO)(Cc2ccccc2)CC1 (centres unmarked) | -13.3%
CCc1ccc(NC(=O)c2cnc3scc(C)n3c2=O)cc1 | 4.58%
O=C(CN(C(=O)c1csnn1)c1ccc2c(c1)OCCO2)NCc1ccc(F)cc1 | -1.13%

SMILES | hERG current change (%, negative = inhibition) at 1uM
CCOC(=O)c1cnc2c(C)cccc2c1NCCc1ccc(OC)c(OC)c1 | -4.73%
O=C(CSc1nnc(-c2ccco2)n1Cc1ccccc1)c1ccccc1 | 8.89%
Cc1cc(C(=O)NC2CC(C)(C)Cc3c2cnn3-c2ccc(F)cc2)nn1C (centres unmarked) | 5.91%
Cc1cccn2c(=O)c3cc(C(=O)NC4CCCC4)c(=N)n(CC4CCCO4)c3nc12 (centres unmarked) | -80.2%
CN(C)CCCn1c(SCC(=O)N2CC(=O)Nc3ccccc32)nc2ccccc2c1=O | 9.8%
COc1cc(O)c(C(CCN2CCOCC2)c2ccc3c(c2)OCO3)c(OC)c1 (centres unmarked) | -45.7%
CCOc1ccccc1CN1CCCC(C(=O)c2cc(F)ccc2F)C1 (centres unmarked) | -16.6%
O=C(CSc1nn(-c2ccc(F)cc2)c(=S)s1)NCC1CCCO1 (centres unmarked) | -2.14%
CC(=O)c1c(N2CCN(c3ccc(F)cc3)CC2)nc(=S)n(-c2ccccc2)c1C | -69.3%
c1ccc(CC(Nc2ccccn2)c2ccccc2)cc1 (centres unmarked) | -10.6%
CCc1cc2c(NCCN3CCCCC3)ncnc2s1.Cl | -55.9%
CCN1CCN(c2oc(COc3ccc(-c4ccccc4)cc3)nc2C#N)CC1 | 10.1%
O=C(CCC(=O)c1cccs1)OCc1nc2ccccc2s1 | 12.6%
CC1CCN(S(=O)(=O)c2ccc3c(c2)n(C)c(=O)n3C)CC1 | 0.216%
CCCCc1cc(=O)oc2c(C)c(OCC(=O)NCCN3CCOCC3)ccc12 | -77.1%
COc1ccc(CCNC(=O)c2cccc3ccccc23)cc1OC | 22%
CCn1cc(C(=O)NCC2CCCO2)c2cc(OC)c(OC)cc2c1=O (centres unmarked) | 14.8%
CCCN(CCC)CCCOC(=O)c1ccc(Cl)cc1Cl.Cl | -56.8%
CCOC(=O)N1CCN(C(=O)/C(=C/c2cccs2)NC(=O)c2ccc(OC)c(OC)c2)CC1 | -64.7%
Cc1cccc(C(=O)Nc2ccccc2SCC2CSc3nc4ccccc4c(=O)n32)c1 (centres unmarked) | -66.5%
Cc1ccc(C)c(Nc2ncnc(N)c2[N+](=O)[O-])c1 | 9.83%
COC(=O)COc1cc(C)cc2oc(=O)c3c(c12)CCCC3 | -4.18%

SMILES | hERG current change (%, negative = inhibition) at 1uM
COc1ccc(N2CCN(CCOc3ccc4c(C)cc(=O)oc4c3)CC2)cc1 | -37.8%
CCN(CC)S(=O)(=O)c1cc(C)ccc1NC(=S)Nc1cccnc1 | 3.41%
CCOC(=O)N1CCN(CC(=O)Nc2ccc([N+](=O)[O-])cc2C(=O)Nc2ccccc2F)CC1 | -5.13%
CN1C2CCC1CC(NC(=O)c1ccc([N+](=O)[O-])cc1)C2 (centres unmarked) | 12.1%
O=[N+]([O-])c1ccc(N2CCN(S(=O)(=O)c3ccccc3)CC2)c2cccnc12 | -75.6%
CCn1cc(C(=O)NCCCOC)c(=O)c2cc(S(=O)(=O)N(C)C3CCCCC3)ccc21 | -2.67%
CCN(CC)C(=O)C1CCN(S(=O)(=O)c2ccc(-n3cnnn3)cc2)CC1 | 3.52%
COc1ccc(C(=O)C2CCCN(C3CSCCSC3)C2)c(OC)c1 (centres unmarked) | -4.62%
CCN(Cc1ccncc1)C(=O)c1cc(COc2ccc(C)c(C)c2)on1 | -5.56%
N#C/C(=C/c1ccc(Cl)cc1)NC(=O)c1ccccc1 | 12.2%
O=C1CCN(CCc2ccccc2)CCN1[C@H](COc1ccccc1)c1ccccc1 | -82.8%
Cc1cc(Cl)c(OCCCNC2CCCC2)c(Br)c1.O=C(O)C(=O)O | -6.84%
COC(=O)C1CCN(C(=O)Cc2ccc(C)cc2)CC1 | 10.2%
O=C1NC(=O)C(CCc2ccncc2)(CCc2ccncc2)C(=O)N1C1CCCCC1 | -69.7%
O=C(Nc1c(-c2ccc(F)cc2)nc2ccccn12)c1ccc(F)cc1 | -4.64%
CCOC(=O)C1(Cc2ccccc2)CCN(Cc2cccc(OC)c2O)CC1 | -31%
CS(=O)(=O)Cc1cccc(C(=O)NC2CCSc3ccccc32)c1 (centres unmarked) | 16.3%
O=C1/C(=C2\C(=O)N(Cc3ccc(F)cc3)c3ccccc32)SC(=S)N1CCS(=O)(=O)O | 10.6%
COC(=O)c1ccc(NC(=O)CCN2CCCCC2)cc1.Cl | -51%
CCC(CC)C(=O)c1c[nH]c(C(=O)NCc2ccccn2)c1 | 8.96%
